Holding throughout (test): NCI-60 one-dose screen, 48 h (100 = growth as untreated, 0 = no growth, -100 = all killed)
One experiment has as its system NCI-H23 lung. Particulars: 10 µM unless noted.
A further experiment relates to NCI-H226 lung. The conditions noted are these: 10 µM unless noted.
In the next experiment the test system is NCI-H322M lung. The conditions noted are these: 10 µM unless noted.
In a further experiment the test system is HOP-62 NSCLC. Particulars: 10 µM unless noted.
Another experiment deals with NCI-H460 lung. Particulars: 10 µM unless noted.
A further experiment concerns HOP-92 NSCLC. The conditions noted are these: 10 µM unless noted.
Another experiment relates to NCI-H522 lung. The conditions noted are these: 10 µM.
For the next experiment, the system named is 786-0 renal. Particulars: 10 µM unless noted.
A further experiment deals with COLO 205 colon. Particulars: 10 µM unless noted.
In the next experiment the test system is K-562 leukemia. Particulars: 10 µM unless noted.
For another experiment, the system named is MALME-3M melanoma. Particulars: 10 µM unless noted.
The next experiment relates to MDA-MB-231 breast. The conditions noted are these: 10 µM unless noted.
For a further experiment, the system named is SF-268 CNS. Particulars: 10 µM unless noted.
Another experiment has as its system SF-295 CNS. The conditions noted are these: 10 µM unless noted.
The subject of another experiment is SF-539 CNS. The conditions noted are these: 10 µM unless noted.
In a further experiment the test system is UACC-257 melanoma. Particulars: 10 µM unless noted.
In another experiment the test system is M14 melanoma. The conditions noted are these: 10 µM unless noted.
The next experiment has as its system A549/ATCC NSCLC. The conditions noted are these: 10 µM unless noted.
For a further experiment, the system named is DU-145 prostate. Particulars: 10 µM unless noted.
In the next experiment the test system is RXF 393 renal. Particulars: 10 µM unless noted.

Each structure is given as a SMILES string. The panel holds about 83,000 compounds, 20% with a hit somewhere; the sample as a whole holds those more often.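 Assay: single dose, 48 h. Readout: percent growth (0 = no net growth; negative = cell death). Active: <10.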 Values without a mark were called inactive. Calls of active or inactive are those of the source.

Regarding `CC(=O)Nc1cc(C(c2ccccc2)c2ccccc2)cc(C(c2ccccc2)c2ccccc2)c1C`, the growth in the experiment with NCI-H23 lung is 60%; with NCI-H226 lung it was 55.6%; in the experiment on NCI-H322M lung, 81.7%; with HOP-62 NSCLC, 8.81% (active); in the experiment on NCI-H460 lung, 55.4%; with HOP-92 NSCLC, 41.4%. Also, the growth in the experiment on NCI-H522 lung was 45.6%; in the experiment with 786-0 renal, 63.6%; in the experiment on COLO 205 colon it was 64.3%; in the experiment with K-562 leukemia it was 35.3%; in the experiment with MALME-3M melanoma, 75.2%; in the experiment with MDA-MB-231 breast, 69.8%. Moreover, the growth in the experiment with SF-268 CNS is 53.5%; in the experiment with SF-295 CNS it was 54.9%; in the experiment with SF-539 CNS, 77.3%; in the experiment on UACC-257 melanoma it was 64.8%; in the experiment with M14 melanoma it was 79.2%.

With `COc1cc(/C=N/NC(=O)c2ccc(C(F)(F)F)nc2Nc2cc(Cl)ccc2C)cc(OC)c1OC`, the growth in the experiment with NCI-H23 lung was 104%; in the experiment with NCI-H226 lung, 96.6%; in the experiment with NCI-H322M lung it was 105%; in the experiment on HOP-62 NSCLC, 99.7%; in the experiment with NCI-H460 lung it was 108%; in the experiment with HOP-92 NSCLC it was -30% (active). Moreover, the growth in the experiment on A549/ATCC NSCLC is 103%; in the experiment on 786-0 renal, 97.7%; in the experiment with COLO 205 colon, 109%; in the experiment on DU-145 prostate it was 154%; in the experiment on K-562 leukemia, 83.8%; in the experiment on MALME-3M melanoma, 61.8%. Moreover, the growth with MDA-MB-231 breast is 86.3%; in the experiment on RXF 393 renal, 77.7%; in the experiment with SF-268 CNS, 88.9%; in the experiment on SF-295 CNS, 70.9%; in the experiment on SF-539 CNS it was 103%; with UACC-257 melanoma, 112%.

Turning to `N=C1c2nc3n(c2C(=O)c2nc4n(c21)CCCCC4)CCCCC3`, the growth is 97.3% with NCI-H23 lung; 98.3% with NCI-H226 lung; 110% with NCI-H322M lung; 122% in the experiment on HOP-62 NSCLC; 92.6% with NCI-H460 lung; 126% in the experiment on HOP-92 NSCLC. Further, the growth in the experiment on NCI-H522 lung is 90.9%; in the experiment with 786-0 renal it was 120%; with DU-145 prostate it was 113%; in the experiment on K-562 leukemia it was 102%; in the experiment on MALME-3M melanoma, 103%; with MDA-MB-231 breast, 117%. In addition, the growth was 102% in the experiment with RXF 393 renal; 108% in the experiment with SF-268 CNS; 93.8% in the experiment on SF-295 CNS; 105% in the experiment with SF-539 CNS; 108% in the experiment with M14 melanoma.

`O=C(COc1cccc(/C=C2\Cc3ccccc3C2=O)c1)c1ccc(Cl)cc1`: the growth was 96.1% in the experiment with NCI-H23 lung; 105% in the experiment on NCI-H226 lung; 131% with NCI-H322M lung; 98% with HOP-62 NSCLC; 117% in the experiment on NCI-H460 lung; 86.6% with HOP-92 NSCLC. For the same compound, the growth in the experiment with NCI-H522 lung was 81.1%; in the experiment with 786-0 renal, 97.8%; with COLO 205 colon, 142%; with K-562 leukemia, 100%; in the experiment with MALME-3M melanoma, 90%; in the experiment with MDA-MB-231 breast, 84.1%. Besides, the growth in the experiment on SF-268 CNS was 117%; in the experiment with SF-295 CNS, 124%; in the experiment with SF-539 CNS it was 95.6%; with UACC-257 melanoma it was 96.4%; in the experiment on M14 melanoma, 105%.

For the compound `COc1ccc(C(=O)COc2cccc(/C=C3\CSc4ccc(Cl)cc4C3=O)c2)cc1`, the growth with NCI-H23 lung is 87.1%; in the experiment with NCI-H226 lung, 75.1%; in the experiment on NCI-H322M lung, 93.5%; with HOP-62 NSCLC, 95.8%; in the experiment with NCI-H460 lung, 101%; in the experiment on HOP-92 NSCLC, 68%. The growth was 61.7% with NCI-H522 lung; 97.3% in the experiment with 786-0 renal; 123% in the experiment with COLO 205 colon; 22.1% with K-562 leukemia; 76.2% with MDA-MB-231 breast; 91% in the experiment with SF-268 CNS. Further, the growth was 95.9% with SF-295 CNS, 104% with SF-539 CNS, 89.3% in the experiment on UACC-257 melanoma and 102% in the experiment on M14 melanoma.

Turning to `COc1cccc(C2=NN(C(C)=O)C(c3cc(OC)c(OC)c(OC)c3)C2)c1` (configuration not stated), the growth in the experiment with NCI-H23 lung was 52%; in the experiment with NCI-H226 lung, 90.1%; in the experiment with NCI-H322M lung, 77%; with HOP-62 NSCLC, 31.5%; with NCI-H460 lung it was -0.923% (active); in the experiment on HOP-92 NSCLC, -0.613% (active). The growth with NCI-H522 lung is -38% (active); with 786-0 renal, 30%; in the experiment with COLO 205 colon, 22.2%; in the experiment on K-562 leukemia it was 9.66% (active); with MALME-3M melanoma, 65.9%; in the experiment with MDA-MB-231 breast, 41.3%. Further, the growth was 38.6% in the experiment with SF-268 CNS; 193% with SF-295 CNS; 7.59% (active) in the experiment with SF-539 CNS; 48.3% in the experiment with UACC-257 melanoma; 16.8% with M14 melanoma.

For the compound `CCOC1Oc2ccccc2C(=O)/C1=N/c1nccs1` (configuration not stated), the growth in the experiment with NCI-H23 lung is 95.2%; in the experiment on NCI-H226 lung, 84%; with NCI-H322M lung it was 99.7%; with HOP-62 NSCLC, 92.7%; in the experiment with NCI-H460 lung it was 106%; in the experiment on HOP-92 NSCLC, -23.6% (active). Moreover, the growth is 111% with A549/ATCC NSCLC; 100% in the experiment with 786-0 renal; 95.1% in the experiment with COLO 205 colon; 101% in the experiment on DU-145 prostate; 84.9% in the experiment on K-562 leukemia; 51.9% with MALME-3M melanoma. The growth in the experiment with MDA-MB-231 breast was 78.1%; in the experiment with RXF 393 renal, 102%; with SF-268 CNS, 76.9%; with SF-295 CNS it was 93.5%; in the experiment on SF-539 CNS, 93.9%; with UACC-257 melanoma, 112%.

On to `Nc1nc(NC2CC2)c2ncn(C3C=CC(CO)C3)c2n1` (configuration not stated), for which the growth with NCI-H23 lung was 107%; with NCI-H226 lung, 91.4%; in the experiment with NCI-H322M lung, 94%; in the experiment with HOP-62 NSCLC, 104%; in the experiment with NCI-H460 lung, 118%; with HOP-92 NSCLC, 97%. For the same compound, the growth in the experiment on A549/ATCC NSCLC is 108%; with 786-0 renal, 107%; in the experiment with COLO 205 colon, 121%; in the experiment with DU-145 prostate, 126%; in the experiment with K-562 leukemia, 84.2%; in the experiment on MALME-3M melanoma, 105%. Further, the growth with MDA-MB-231 breast was 98.5%; in the experiment with RXF 393 renal, -4.67% (active); with SF-268 CNS, 126%; in the experiment on SF-295 CNS, 106%; in the experiment on SF-539 CNS, 118%; in the experiment on UACC-257 melanoma it was 100%. Also, the growth in the experiment on M14 melanoma is 116%.

As to `CCOC(=O)c1cc2oc(/C=C/c3cc(=O)c4cc(Cl)ccc4o3)cc2[nH]1`, the growth in the experiment on NCI-H23 lung was 98.6%; in the experiment with NCI-H226 lung it was 76.9%; with NCI-H322M lung, 108%; with HOP-62 NSCLC it was 99.6%; in the experiment on NCI-H460 lung, 88.9%; in the experiment on HOP-92 NSCLC, -17.9% (active). For the same compound, the growth with A549/ATCC NSCLC is 99%; in the experiment on 786-0 renal, 97.7%; in the experiment on COLO 205 colon, 93.9%; with DU-145 prostate, 65.4%; in the experiment with K-562 leukemia it was 88.9%; with MALME-3M melanoma, -14.5% (active). Moreover, the growth in the experiment on MDA-MB-231 breast is 78.9%; in the experiment on RXF 393 renal, 58%; with SF-268 CNS, 73%; with SF-295 CNS, 109%; with SF-539 CNS, 70%; in the experiment with UACC-257 melanoma, 101%.

The record behind these values is PubChem BioAssay (NCI).
